INS-1E GSIS act = GLuc luminescence reporter in INS-1E cells, primary screen for activators of glucose-dependent secretion of insulin; AID 743287; activation, % at 16.6 µM; INS-1E GLuc reporter insulin secretion, 2-3 h; hit rate 0.61% among 370,000;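 active means lowest replicate activation of at least 40%, so every replicate reaches that level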
Bfl-1 A1 inh = inhibitors of the anti-apoptotic protein A1, read as caspase activation; MEF A1-2A-BIM cells, Caspase-Glo 3/7 luminescence, 3 h; percent of clofoctol response, vehicle zero; caspase activation, % (concentration not given with the values); hit rate 0.066% among 330,000;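 active means over half of replicate activation scores above 10%, or exactly half above 10 with the replicate mean above 10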
Neddylation inh = inhibitors of human cullin neddylation | TR-FRET cullin neddylation, biochemical | inhibition, % at 25 µM | hit rate 0.58% among 360,000 | AID 651699; in the data active means inhibition above about 36%
Target sequence (P61081 whole entry, looked up): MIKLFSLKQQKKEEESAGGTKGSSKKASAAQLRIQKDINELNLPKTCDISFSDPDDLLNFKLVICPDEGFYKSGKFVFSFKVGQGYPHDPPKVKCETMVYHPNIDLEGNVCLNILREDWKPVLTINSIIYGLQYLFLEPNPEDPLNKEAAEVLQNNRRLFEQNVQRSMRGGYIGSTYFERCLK
Target sequence (Q13564 whole entry, looked up): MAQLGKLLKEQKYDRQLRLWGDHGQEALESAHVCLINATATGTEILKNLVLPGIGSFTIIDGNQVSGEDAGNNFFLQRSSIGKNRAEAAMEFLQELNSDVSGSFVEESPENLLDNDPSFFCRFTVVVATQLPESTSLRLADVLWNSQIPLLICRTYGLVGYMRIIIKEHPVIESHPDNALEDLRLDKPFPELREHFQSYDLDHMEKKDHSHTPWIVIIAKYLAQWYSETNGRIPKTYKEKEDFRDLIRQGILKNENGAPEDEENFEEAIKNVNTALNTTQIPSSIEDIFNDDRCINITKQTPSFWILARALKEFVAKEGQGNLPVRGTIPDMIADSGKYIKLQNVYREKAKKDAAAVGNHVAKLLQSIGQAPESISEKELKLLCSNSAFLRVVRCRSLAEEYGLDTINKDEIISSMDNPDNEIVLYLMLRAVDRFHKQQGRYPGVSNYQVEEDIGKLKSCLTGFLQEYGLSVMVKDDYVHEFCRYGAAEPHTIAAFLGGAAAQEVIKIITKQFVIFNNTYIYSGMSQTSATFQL
dFosB act = activators of mouse delta FosB homodimer | P13346 | purified delta FosB, TAMRA-CDK5 oligo fluorescence polarization; percent of positive-control signal above neutral wells | activation, % at 25 µM | hit rate 0.99% among 340,000 | AID 493131;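 active means mean activation above about 17%, with every replicate also reaching it, limit read from the data, passing the limit was not always enough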
Vif inh = blocks HIV Vif function; HEK293T cells, Vif self-association by quenched fluorescence, imaging, 24 h; inhibition, % at 7.49 µM; hit rate 0.35% among 340,000; in the data active means inhibition above about 50%, passing the limit was not always enough
Of the large screens only hits and unclear results are named; the others gave an inactive call. This is a sample that favours compounds with a hit; in the whole collection about 1.9% have one here.

CN(C)CCNc1ncnc2oc(-c3ccccc3)c(-c3ccccc3)c12	INS-1E GSIS act 53.3
O=C(Nc1ccc2nc(-c3ccco3)[nH]c2c1)c1ccco1	none (not shown: INS-1E GSIS act, Neddylation inh)
O=C(Nc1nnc(-c2ccccc2F)s1)Nc1ccccc1F	none
COC(=O)c1sc(-c2ccc(C(C)(C)C)cc2)cc1NC(=O)CSCC(=O)O	Neddylation inh 40.4 (no result: INS-1E GSIS act)
CC/C(=N\NC(=O)CSCc1ccccc1Cl)c1ccc2c(c1)OCCO2	none
O=C(NNC(=O)c1ccc[nH]1)Nc1cc(Cl)cc(Cl)c1	Vif inh 55 (no result: dFosB act)
COc1ccc(OC)c(C=NNC(=O)c2ccccc2NS(=O)(=O)c2cccs2)c1	Neddylation inh 34
O=C(COC(=O)Cc1ccc(Cl)cc1)NCc1ccc(Cl)cc1	none (no result: Bfl-1 A1 inh, dFosB act, Vif inh)
CN1C[C@H]2[C@@H](c3ccccc31)[C@@H](CO)N2C(=O)CN1CCOCC1	none (no result: Bfl-1 A1 inh, Neddylation inh, dFosB act, Vif inh)
Cc1ccc(-n2[nH]c(C)c(/C=N/NC(=O)c3ccc(O)cc3O)c2=O)cc1	none (not shown: INS-1E GSIS act, Neddylation inh)
COc1ccccc1-c1ccc2n(c1=O)C[C@@H]1[C@@H](CO)[C@H](C(=O)NCC3CC3)N(S(C)(=O)=O)[C@H]21	none (no result: Bfl-1 A1 inh, Neddylation inh, dFosB act, Vif inh)
COC(=O)c1sc(-c2ccc(C(C)(C)C)cc2)cc1NC(=O)c1ccccc1C(=O)O	Neddylation inh 70.4
Cn1c(/C=C/c2ccc(Br)cc2)c([N+](=O)[O-])c(=O)n(C)c1=O	none
CCc1nnc(NC(=O)c2ccc(COc3ccccc3Cl)o2)s1	none
Cc1nnc(SCC(=O)Nc2cc(Cl)ccc2Cl)n1CC1CCCO1 (stereo unspecified)	INS-1E GSIS act 73
Cc1ccc2nc(NC(=O)C3CCN(S(=O)(=O)c4cccs4)CC3)sc2c1	dFosB act 32.7
O=C(COc1ccccc1Cl)NCCCNC(=O)c1ccco1	none
COC(=O)c1cccc(NC(=S)NCCC2=CCCCC2)c1	Vif inh 55.1
Cc1noc(C)c1NC(=O)Nc1ccc2c(c1)C(=O)N([C@H](C)CO)C[C@H](C)[C@H](CN(C)C(=O)Nc1cccc3ccccc13)OCCCC[C@H](C)O2	none (no result: Bfl-1 A1 inh, Neddylation inh, dFosB act, Vif inh)
O=C(N/N=C/c1ccc(O)cc1O)NC12CC3CC(CC(C3)C1)C2	INS-1E GSIS act 41
CCc1cc2c(COC(=O)c3cccc(S(C)(=O)=O)c3)cc(=O)oc2cc1O	INS-1E GSIS act 50 (not shown: Neddylation inh)
CN(C)c1ccc(/C=C/c2ccc3ccccc3[n+]2C)cc1	dFosB act 95.6
O=C(C[C@H]1CC[C@@H]2[C@H](COC[C@@H](O)CN2C(=O)c2ccc(F)cc2)O1)Nc1ccc(-c2ccccc2)cc1	none (no result: Bfl-1 A1 inh, Neddylation inh, dFosB act, Vif inh)
CCC(C)OC(=O)c1[nH]c2c(c1C)C(=O)CC(c1ccc(N(C)C)cc1)C2 (stereo unspecified)	dFosB act 28.7
Cc1cc(C)n(-c2nc(SCC(=O)O)c3c4c(sc3n2)COC(C)(C)C4)n1	INS-1E GSIS act 43
CN1c2ccc(C#Cc3cccnc3)cc2[C@@H]2[C@@H](CCN2S(=O)(=O)c2cccc(F)c2)[C@@H]1CO	none (no result: Bfl-1 A1 inh, Neddylation inh, dFosB act, Vif inh)
C[C@H]1CN(C)C(=O)Cc2cc(NS(C)(=O)=O)ccc2O[C@@H]1CN(C)C	none (no result: Bfl-1 A1 inh, Neddylation inh, dFosB act, Vif inh)
O=C(CC1CC1)N1[C@H](CO)[C@H](c2ccccc2)C12CN(S(=O)(=O)c1ccccc1)C2	none (no result: Bfl-1 A1 inh, Neddylation inh, dFosB act, Vif inh)
O=C(Cc1nc2ccccc2[nH]1)N/N=C/c1ccccc1	none
CCOc1ccc(C(=O)Nc2ccc3c(c2)C(=O)NC3=O)cc1	dFosB act 58.7 (not shown: Neddylation inh)
CCn1c(=NC(=O)C2COc3ccccc3O2)sc2c(OC)ccc(OC)c21 (stereo unspecified)	Vif inh 70.8
O=C(C[C@H]1CC[C@H]2[C@@H](COC[C@@H](O)CN2Cc2nccs2)O1)NCc1ccc(F)cc1	none (no result: Bfl-1 A1 inh, Neddylation inh, dFosB act, Vif inh)
C[C@H](CO)N1C[C@H](C)[C@H](CN(C)C)Oc2ccc(NC(=O)Cc3ccccc3)cc2C1=O	none (no result: Bfl-1 A1 inh, Neddylation inh, dFosB act, Vif inh)
COc1ccc(/C=N/NC(=O)Cn2cnc3ccccc3c2=O)cc1OC	INS-1E GSIS act 56
NNC(=O)c1ccc2[nH]c3c(c2c1)CCCC3	none
C[C@H](CO)N1C[C@H](C)[C@H](CN(C)C(=O)CN(C)C)Oc2ncc(-c3ccc(C#N)cc3)cc2C1=O	none (no result: Bfl-1 A1 inh, Neddylation inh, dFosB act, Vif inh)
Cc1ccc2nc(NCCCO)nc(-c3ccccc3)c2c1	none (not shown: INS-1E GSIS act, Neddylation inh)
COc1ccc(C(=O)Nc2ccccc2C(=O)NCC2CCCO2)cc1 (stereo unspecified)	INS-1E GSIS act 52
Cc1cc(C)c(C#N)c(SCC(=O)Nc2ccccc2C)n1	none
COc1ccc(/C=C(\CC(=O)O)c2nc3ccccc3s2)cc1O	none
O=C(NCC1OCCc2ccccc21)c1ccc(NC(=O)c2ccc(Cl)cc2)cc1 (stereo unspecified)	INS-1E GSIS act 249.0
O=C(c1cc(-c2ccccc2O)on1)N1CCCCCC1	Vif inh 74.5
O=C(c1ccc(Cl)c([N+](=O)[O-])c1)N(Cc1ccco1)C1CCS(=O)(=O)C1 (stereo unspecified)	INS-1E GSIS act 43
CC1(C)CC[C@]2(C(=O)O[C@@H]3O[C@H](CO)[C@@H](O)[C@H](O)[C@H]3O)CC[C@]3(C)C(=CCC4[C@@]5(C)CC[C@H](O[C@@H]6O[C@H](C(=O)O)[C@@H](O[C@H]7OC[C@@H](O)[C@@H](O)[C@@H]7O)[C@H](O)[C@H]6O)C(C)(C)C5CC[C@]43C)[C@@H]2C1 (stereo partly specified)	none
CCCCCNC(=O)C(C1CC1)n1c(=O)c(-c2ccccc2)nc2ccccc21 (stereo unspecified)	Neddylation inh 45 (not shown: Bfl-1 A1 inh, dFosB act, Vif inh)
N#Cc1ccc(-c2ccc([C@H]3[C@H](CO)N4C(=O)CN(C(=O)C5CC5)C[C@@H]34)cc2)cc1	none (no result: Bfl-1 A1 inh, Neddylation inh, dFosB act, Vif inh)
COc1ccc(/C=N/NC(=O)COc2cccc3cccnc23)cc1OC	dFosB act 31
CCOC(=O)c1ccc(-c2ccc(/C=N/NC(=O)c3cncc(Br)c3)o2)cc1	Vif inh 58.0 (no result: dFosB act)
COc1cccc(/C=N/NC(=O)c2cc3cc([N+](=O)[O-])ccc3s2)c1O	Bfl-1 A1 inh inconclusive, dFosB act 41.0
CN(CC(=O)Nc1ccc(F)c(Cl)c1)S(=O)(=O)c1ccc2c(c1)n(C)c(=O)c(=O)n2C	dFosB act 42.0
CCOC(=O)CNC(=O)c1ccc2[nH]c3c(c2c1)CCCC3	Vif inh 72 (not shown: Neddylation inh)
NC(=O)c1ccccc1OCC(=O)NS(=O)(=O)c1ccccc1	Vif inh 56.1 (no result: INS-1E GSIS act)
O=C(/C=C/c1ccco1)Nc1ccc(N2CCCC2)cc1	dFosB act 41.3
O=C(NN1C(=O)/C(=C\c2cccnc2)SC1=S)C(c1ccccc1)c1ccccc1	none
CCc1ccc(-c2nc(SCC(=O)c3c(N)n(C)c(=O)n(C)c3=O)n[nH]2)cc1	Vif inh inconclusive
O=C(C[C@@H]1C[C@@H]2c3cc(NC(=O)Nc4ccc(C(F)(F)F)cc4)ccc3O[C@@H]2[C@H](CO)O1)NCc1cccnc1	none (no result: Bfl-1 A1 inh, Neddylation inh, dFosB act, Vif inh)
O=C(CCCN1C(=O)S/C(=C/C=C/c2ccccc2)C1=O)Nc1ccc(C(=O)O)cc1	none
C[C@@H]1CN([C@@H](C)CO)C(=O)c2cc(NC(=O)NC3CCCCC3)ccc2O[C@H]1CN(C)Cc1ccc(Cl)c(Cl)c1	none (no result: Bfl-1 A1 inh, Neddylation inh, dFosB act, Vif inh)
